Shown are actives, neighbours in structure and some others; about 1.2% of the full set was active somewhere.
TRPV1 ag: human TRPV1 agonism | activation, % at 8.33 µM | TRPV1-expressing cells, Fluo-8 calcium influx, agonist mode | 0.19% of 320,000 active; in the data active = activation above about 80%; inconclusive = between about 30% and that limit
Target sequence (Q8NER1 whole entry, looked up): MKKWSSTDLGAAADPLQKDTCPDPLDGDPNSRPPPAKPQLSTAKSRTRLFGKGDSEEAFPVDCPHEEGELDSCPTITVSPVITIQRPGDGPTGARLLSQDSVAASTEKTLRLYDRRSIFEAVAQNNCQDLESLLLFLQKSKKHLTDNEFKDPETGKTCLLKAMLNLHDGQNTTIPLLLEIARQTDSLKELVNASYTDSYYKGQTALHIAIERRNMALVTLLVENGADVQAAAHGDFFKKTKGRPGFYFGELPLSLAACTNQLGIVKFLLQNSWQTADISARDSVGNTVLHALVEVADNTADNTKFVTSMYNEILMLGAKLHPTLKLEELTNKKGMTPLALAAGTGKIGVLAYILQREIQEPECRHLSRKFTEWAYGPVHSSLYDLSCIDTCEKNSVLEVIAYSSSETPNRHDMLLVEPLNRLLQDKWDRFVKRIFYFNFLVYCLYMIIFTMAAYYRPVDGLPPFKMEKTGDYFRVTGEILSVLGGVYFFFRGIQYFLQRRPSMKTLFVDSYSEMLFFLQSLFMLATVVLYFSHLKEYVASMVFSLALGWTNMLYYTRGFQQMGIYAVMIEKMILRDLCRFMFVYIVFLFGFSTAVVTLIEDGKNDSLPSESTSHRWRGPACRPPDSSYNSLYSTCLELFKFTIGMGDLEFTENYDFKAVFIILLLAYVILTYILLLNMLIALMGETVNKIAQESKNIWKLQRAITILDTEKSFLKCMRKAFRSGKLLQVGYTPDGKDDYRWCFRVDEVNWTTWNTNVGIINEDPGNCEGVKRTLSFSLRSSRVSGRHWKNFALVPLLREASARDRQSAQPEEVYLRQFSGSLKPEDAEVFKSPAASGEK
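Cells expressing TRPV1 were dye-loaded with Fluo-8 and read kinetically: 10 s baseline, 3 min after compound (agonist portion), then 2 min after EC20 capsaicin (allosteric enhancer portion). Calcium-bound dye fluorescence at 480/520 nm.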
TRPV1 potentiator: potentiators of human vanilloid receptor 1 (TRPV1); TRPV1-expressing cells, Fluo-8 calcium influx, capsaicin EC20 potentiation; 0.02% of 320,000 active; Q8NER1; potentiation, % at 8.33 µM; AID 540277; in the data active = potentiation above about 80%; inconclusive = between about 30% and that limit
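Cells expressing TRPV1 were dye-loaded with Fluo-8 and read kinetically: 10 s baseline, 3 min after compound (agonist portion), then 2 min after EC20 capsaicin (allosteric enhancer portion). Calcium-bound dye fluorescence at 480/520 nm.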
KCNH2 3.1 inh: KCNH2 3.1 (human) potassium channel inhibition; U2OS KCNH2 3.1, thallium flux FluxOr; stronger effect = lower value; activity change, % (tested at about 1.8 µM); 0.95% of 340,000 active; AID 720553;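 active = maximum activity change below -70%; inconclusive = maximum activity change from -70% to -50%; inactive = maximum activity change above -50%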;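 note: thallium influx rate constant from kinetic fluorescence after stimulation buffer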
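Thallium flux via FluxOr fluorescence (Red40 quencher, 45 min loading) in U2OS cells virally expressing the KCNH2 3.1 isoform (1.77 x 10^8 /mL virus, overnight at 37 C). Rate constants from 2-min kinetic reads post-stimulation, normalised to positive and negative controls.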
hERG WT inh: KCNH2 (human, wildtype) channel inhibition. Q12809. U2OS, BacMam KCNH2, thallium flux FluxOr; stronger effect = lower value. activity change, % at 1.84 µM. 0.37% of 340,000 active;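 active = maximum activity change below -70%; inconclusive = maximum activity change between -70% and -50%; inactive = maximum activity change above -50%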
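U2OS cells transduced with wild-type KCNH2 virus are loaded with FluxOr dye for 45 min, and thallium flux is measured in kinetic reads before and after stimulation buffer. Rate constants are normalized to DMSO controls.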
Large screens that a line does not name were inactive.

COc1cc2c(cc1OC)CN(CC(=O)Nc1ccccc1C(=O)NC1CC1)CC2	none
O=C(NC(NC(=S)N1CCOCC1)C(Cl)(Cl)Cl)c1cccc2ccccc12 (stereo not drawn)	TRPV1 ag inconclusive
C[C@@H]1CN([C@H](C)CO)C(=O)c2cc(C#Cc3ccccc3F)cnc2O[C@@H]1CN(C)S(=O)(=O)c1ccccc1F	none (no result: TRPV1 ag, TRPV1 potentiator)
Cc1ccc(NC2CCCN(C(=O)CCC(=O)c3ccccc3)C2)cc1C (stereo not drawn)	TRPV1 ag 92
CN(C)/C=C1\C=C2C(=O)c3ccccc3N2C1=O	TRPV1 ag 93
CSc1ccccc1NC(=O)CSc1nnnn1-c1ccccc1SC	none
Cc1ccc(CNC(=O)CC2(CC3=NS(=O)(=O)c4ccccc4N3)CCCC2)cc1	TRPV1 ag inconclusive, KCNH2 3.1 inh -85
O=C(COC(=O)c1ccc(Cl)nc1)c1ccc2c(c1)OCCO2	hERG WT inh -107
Cc1ccc(N2CCN(C(=O)N3CCCC3)CC2)cc1C	TRPV1 ag 94
CSc1ncccc1C(=O)N1CCCC(N2CCN(c3ccccc3C)CC2)C1 (stereo not drawn)	none (no result: TRPV1 ag, TRPV1 potentiator)
COc1cc(C)c(CN2CCN(CC(=O)Nc3ccccc3C(=O)NC3CC3)CC2)cc1OC	KCNH2 3.1 inh -107, hERG WT inh -83
CCOC(=O)c1ccc(NC(=O)N2CCN(c3cccc(OC)c3)CC2)cc1	TRPV1 ag 99.0
Cc1ccc(NC(=S)NCc2ccc3c(c2)cc(C)n3C)c(C)c1	KCNH2 3.1 inh -103 (no result: hERG WT inh)
CN1C(=O)/C(=C\c2ccccc2F)Sc2ccc(C(=O)NC3CCN(Cc4ccccc4)CC3)cc21	KCNH2 3.1 inh -80.6, hERG WT inh -83.2
Cn1nnc(NC(=O)c2ccc(Br)o2)n1	KCNH2 3.1 inh -76.5
COc1ccc(/C=C/C(=O)NCCCN2CCCCCC2)cc1	none
O=C(C1=C[C@@H](c2ccc3c(c2)OCO3)C[C@@H](OCCCCO)O1)N1CCOCC1	none
OCCNCc1c(OCc2ccc(Cl)cc2)ccc2ccccc12	KCNH2 3.1 inh -105, hERG WT inh -128
O=C(O/N=C\c1ccc(N2CCCCC2)c([N+](=O)[O-])c1)c1cccc(C(F)(F)F)c1	none
COc1ccc(CCc2nnc(CCC(=O)N(C)Cc3ccncc3C)o2)cc1	KCNH2 3.1 inh -72
CCOC(=O)Cn1nc2oc(=O)c(CCN3CCN(c4ccccc4OC)CC3)c(C)c2c1C	none (no result: TRPV1 ag, TRPV1 potentiator)
CN1c2ccccc2C(O)=C(C(=S)Nc2ccccc2)S1(=O)=O	none
CC(C)C(NCC(=O)Nc1ccccc1C(=O)NC1CC1)c1ccccc1 (stereo not drawn)	none (no result: TRPV1 ag, TRPV1 potentiator)
O=C(c1ccccc1NS(=O)(=O)c1ccc(F)cc1F)N1CCCCC1	none (no result: TRPV1 ag, TRPV1 potentiator)
CC(=O)c1cc(CN2CCC(N3CCC(C(=O)NC(C)C)CC3)CC2)cs1	none
COc1cc(OC)cc(-c2c(-c3cccs3)c3cc(-c4ccc(N(C)C)nc4)ccc3n2C)c1	none
O=C1OC2(CCCCC2)CC2=C1C1O[C@](c3ccsc3)(Cc3c1ccc1ccccc31)O2	none (no result: KCNH2 3.1 inh, hERG WT inh)
COC(=O)c1ccccc1-c1c2ccc(=N)cc-2oc2cc(N)ccc12	TRPV1 ag 123, KCNH2 3.1 inh inconclusive, hERG WT inh -118
Cc1ccc(OCC(O)CN2CCN(CC(O)COc3ccc(C)cc3)CC2)cc1 (stereo not drawn)	KCNH2 3.1 inh inconclusive
CC(C)CCN1C(Nc2ccccc2)=NC[C@@H]1Cc1ccccc1	none
O=C1OC(CC(=O)N(Cc2nnc(-c3ccccc3Cl)o2)C2CC2)c2ccccc21 (stereo not drawn)	none
Cc1ccc(F)cc1NC(=O)C1CC(=O)N(Cc2ccccc2)C1 (stereo not drawn)	none (no result: TRPV1 ag, TRPV1 potentiator)
CCCN(c1ccc(OCC)cc1)c1ncnc2nc[nH]c12	KCNH2 3.1 inh -90
C/C=C/c1cnc2c(c1)C(=O)N([C@H](C)CO)C[C@H](C)[C@@H](CN(C)C(=O)CN1CCOCC1)O2	none (no result: TRPV1 ag, TRPV1 potentiator)
COc1ccccc1/C=C/CN1CCCC(CO)(Cc2cccc(Cl)c2)C1 (stereo not drawn)	none
COCCn1c(SCC(=O)Nc2sc(C)c(C)c2C#N)nnc1C(C)C	KCNH2 3.1 inh -195
CCCCN(C)C(=O)c1nc2ccccn2c1CN1CCN(C/C=C/c2ccccc2)CC1	KCNH2 3.1 inh -102
O=C(N/N=C/c1ccccn1)c1cc(C2CC2)[nH]n1	KCNH2 3.1 inh -92
